Source: PubChem
ASM inhibitor: blocks human secretory acid sphingomyelinase. Potency, µM (top dose mostly 57.5 µM), inactives show at the top dose activity change, negative = inhibition, most hits filed as inhibitors. P17405. hit rate 0.006% among 340,000. placental ASM, HMU-PC fluorogenic substrate, 60 min; also: potency is read from the fitted curve at half-maximal effect
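Human placenta-derived ASM enzyme was preincubated with compound for 10 minutes at room temperature, then given fluorogenic substrate HMU-PC0 (9 uM final) for 60 minutes at 37 °C; a pH 10 stop preceded fluorescence reading at Ex 386/Em 447 nm.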
Tb PFK inh: blocks T. brucei phosphofructokinase; O15648; T. brucei PFK, ADP-Glo luminescence; Potency, µM (highest dose often 57.5 µM), for inactives: top-dose activity, negative = inhibition, actives largely listed as inhibitors; hit rate 0.17% among 330,000;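 also: potency is read from the fitted curve at half-maximal effect; 0% = uninhibited 1x PFK enzyme wells and -100% = no-enzyme wells; nearly all actives have a fitted effect of over 60% in size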
Target sequence (O15648 whole entry, looked up): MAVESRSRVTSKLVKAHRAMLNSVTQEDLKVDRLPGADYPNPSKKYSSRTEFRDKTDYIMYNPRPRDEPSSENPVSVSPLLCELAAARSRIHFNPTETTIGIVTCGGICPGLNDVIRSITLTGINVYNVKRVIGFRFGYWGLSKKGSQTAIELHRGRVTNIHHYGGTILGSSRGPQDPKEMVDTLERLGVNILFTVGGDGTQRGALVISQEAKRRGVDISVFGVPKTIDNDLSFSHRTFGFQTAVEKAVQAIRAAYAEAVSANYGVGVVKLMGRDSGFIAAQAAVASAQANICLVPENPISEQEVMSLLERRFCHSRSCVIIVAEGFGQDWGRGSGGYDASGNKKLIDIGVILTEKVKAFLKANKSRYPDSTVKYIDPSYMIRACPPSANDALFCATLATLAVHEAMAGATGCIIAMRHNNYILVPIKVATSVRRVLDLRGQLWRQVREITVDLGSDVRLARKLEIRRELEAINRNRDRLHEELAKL
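Luminescent ADP detection (ADP-Glo, two-step: ATP depletion then ADP-to-ATP conversion for luciferase) reported PFK activity after 45 min room-temperature reaction of 1.25 nM enzyme with 0.5 mM F6P and 0.1 mM ATP at pH 8.0.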
CCT modulator: modulators of cytosolic chaperonin (CCT/TRiC) activity | hit rate 0.3% among 360,000 | activity change, % (no concentration beside the values), hits read low | AID 651819 | purified chaperonin ATPase assay, HTRF ADP detection, 30 min; in the data active = activity change below about -30%; also: % is scaled to controls: 0 for no effect and ±100 for the full control effect
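First, chaperonin was dispensed at 40 nM or 20 nM final depending on batch activity. Next, compounds were pinned at 76 uM and ATP added at 10 uM. After 30 min at 37 °C, ADP detection reagents ran 30 min at ambient temperature.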
BCR signal inh: inhibitors of chronic active B-cell receptor signaling. AID 493014. ABC-DLBCL IkBa-CBG/CBR reporter, luminescence ratio, 4 h. Potency, µM (top dose mostly 46.1 µM), for inactives: top-dose activity change, negative = inhibition, actives largely listed as inhibitors. hit rate 0.05% among 340,000; active = well fitted inhibition curve with a large enough effect in the signal ratio, with a control signal flat, not every such curve was filed as active; inconclusive = small, poorly fitted or top-dose-only effect, or effect the other way, or a change in a side signal; the % refers to the signal ratio;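 also: potency is read from the fitted curve at half-maximal effect; plate controls were basal doxycycline-induced cells for no effect and cells given 10 µM MG132 for full effect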
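Cell line TMD8 (human ABC DLBCL), stably expressing tet-inducible CBG68-IkBa fusion and CBR; IMDM/0.5% FBS; cpd up to 46 uM; dox induction, 4 h, 37C/5% CO2; dual luminescence; green/red ratio; MG132 control.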
TCR act: activates T cell receptor signaling; AID 504894; Potency, µM (doses to about 9.22 µM), inactives show at the top dose activation of IL-2 secretion, usual class: activators; 330,000 tested, under 10 active; primary human leukocytes, anti-CD3, IL-2 HTRF, 48 h; also: % of control where 0% means no effect
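HTRF read-out of IL-2 secretion: europium cryptate donor excited at 320nm, d2 acceptor emission at 665nm. Cells were primary human leukocytes incubated 48 hr with compounds and a-CD3 beads, supplying TCR signal only.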
An asterisk follows results filed as active; i = inactive; ? = inconclusive; · = no result given; [ ] = another dose, or the depositor's remark. Compounds with a hit are over-represented: about 0.49% of the library has one in this group of screens. Unless noted, calls follow the shape of the dose curve; as a rule, active = well fitted curve in the direction sought with a large enough effect; inconclusive = small, poorly fitted or top-dose-only effect, or another doubt; inactive = no such curve, though single readings can be large; an effect the other way counts as inactive or inconclusive.

SMILES	ASM inhibitor	Tb PFK inh	CCT modulator	BCR signal inh	TCR act
Cc1cc(Cl)ccc1OCC(=O)NNC(=O)c1ccco1	-2%	2%	-39*	?	-4%
CCOc1cc(C(=O)Nc2ccc(-c3nc4ccccc4s3)cc2Cl)cc(OCC)c1OCC	·	·	·	3%	·
CCOC(=O)/C(C#N)=C/Nc1ccsc1C(=O)OC	3%	1%	-49*	-8%	-2%
COC(=O)C1=C(C)NC(C)=C(C(=O)OC)C1c1ccc(N(C)C)cc1	13%	-13%	1	21µM*	-2%
Cn1nc(C(=O)Nc2ccc(-n3cnnn3)cc2)c2ccccc2c1=O	1%	-11%	1	?	5%
CCOC(=O)N1CCN(C(=S)NC(=O)C2CCCC2)CC1	4%	-11%	-71*	10%	0%
CCN(c1cccc(C)c1)c1ncnc2c1cnn2-c1cccc(Cl)c1	·	·	·	14%	·
CCOc1ccc(/C=N/OCC(=O)Nc2cc(S(=O)(=O)N3CCOCC3)ccc2OC)cc1	18%	·	-84*	·	-3%
Oc1ccc(/C=N\Nc2cc(N3CCOCC3)nc(N3CCOCC3)n2)c(O)c1	22%	11%	-52*	?	-2%[46.1 µM]
CCOC(=O)/C(C#N)=C/Nc1cc(F)ccc1C	-1%	-3%	1	6%	-4%
Cn1c2cc(B(O)O)sc2c2cnn(Cc3ccc(F)cc3F)c(=O)c21	·	-16%	·	?	·
COc1ccc(/C=C/C(=O)O)cc1S(=O)(=O)NC1CCS(=O)(=O)C1 (stereo unspecified)	-1%	-3%	-97*	?	-6%
CCCCc1cc(=O)oc2cc(C)cc(OCC(=O)NC(Cc3ccc(Cl)cc3)C(=O)O)c12 (stereo unspecified)	20%	1%	-60*	-1%	3%
Cc1ccc(-c2ccnc(-c3ccc(O)cc3)n2)cc1	-2%	-1%	-38*	12%	-5%
Cc1cc(Cl)ccc1OCC(=O)NNC(=O)c1cccs1	-2%	·	-1	·	6%
Cc1ccc(NC(=O)c2cc(C)nc3ccccc23)cc1	-5%	1%	1	0%	·
CC(=Nc1ccccc1)C1=C(O)C(Cc2ccc(O)cc2)NC1=O (stereo unspecified)	4%	·	-68*	·	0%
COc1ccc(-c2cc(C(F)(F)F)c(C#N)c(SCC(=O)Nc3ccccc3C#N)n2)cc1	175%	9%	-45*	2%	-4%
COc1ccc(S(=O)(=O)N(CC(=O)Nc2ccccc2Cl)Cc2ccccc2)cc1	·	·	·	5%	·
Cc1cc(C)cc(OCCn2ccnc2)c1	4%	0%	-73*	-7%	2%
NC(=O)NC(=O)CSc1nc(C2CCCCC2)n(-c2ccccc2)n1	-1%	-3%	-3	-1%	-2%[46.1 µM]
O=C(O)c1cc(N/N=C/c2ccc3c(c2)OCO3)ccc1Cl	-2%	-3%	0	?	5%
Cc1ccc(C)c(N(C)S(=O)(=O)c2ccc3[nH]cc(C(=O)NC4CCCC4)c(=O)c3c2)c1	·	·	·	19%	·
O=C1c2cccnc2C(O)N1Cc1ccc(F)cc1 (stereo unspecified)	3%	-10%	-32*	4%	-3%[46.1 µM]
COc1ccccc1NS(=O)(=O)c1ccc(-c2cnc(C3CC3)o2)cc1	2%	-7%	-77*	?	4%
SMILES	ASM inhibitor	Tb PFK inh	CCT modulator	BCR signal inh	TCR act
O=C(O)[C@@H]1CCCN1S(=O)(=O)c1cccc(S(=O)(=O)N2CCC[C@H]2C(=O)O)c1	1%	-1%	0	-2%	0%
O=C(Nc1cccc(Cl)c1)c1ccccc1	-7%	-2%	0	-4%	-3%
COc1cc2c(c(OC)c1OC)-c1ccc(NC(=O)c3ccccc3)c(=O)cc1[C@@H](NC(C)=O)CC2	0%[11.5 µM]	2%	-3	22µM*	6%
CC1CCC(NC(=O)C2(C)CCC(=O)N2Cc2cccnc2)CC1 (stereo unspecified)	3%	5%	-36*	1%	-4%
Cn1c(=O)c2c(SCC(=O)N3CCOCC3)nc(-c3ccccc3Cl)nc2n(C)c1=O	-2%	-1%	-30*	?	-5%
CCCCSCCCNC(=O)C1CCC(CNS(=O)(=O)c2c(C)cc(C)cc2C)CC1 (stereo unspecified)	·	·	·	6%	·
O=C(CSc1nc(=O)[nH]c2c1CCCC2)NCc1ccc(F)cc1	·	·	·	6%	·
CC(C)CCNC(=O)CN1C(=O)CSc2ccc(S(=O)(=O)N3CCCCC3)cc21	·	·	·	0%	·
COc1cc(NC(=O)Cn2nnc(-c3ccc(C(F)(F)F)cc3)n2)c(C(=O)O)cc1OC	·	·	·	4%	·
COc1cc2cc(C(=O)N3CCOCC3)cc(-c3ccc(C)cc3)c2cc1OC	-12%	0%	1	16µM*	4%
Cc1cccc(N(CC(=O)NC(C)C)C(=O)c2ccc(N3CCCC3)nc2)c1	1%	-1%	-35*	8%	6%
CCOc1ccc2[nH]c3c(NCCN(CC)CC)ncnc3c2c1	19%	7%	2	7%	-9%
O=C(C1CCN(S(=O)(=O)c2ccc(F)cc2)CC1)N1CCOCC1	3%	0%	-41*	4%	-1%
O=c1c2ccccc2oc2cc(-c3ccc4cc[nH]c4c3)ccc12	55%	-1%	-44*	?	0%
CN(C)c1ccc(NC(=O)COC(=O)c2cc(Cl)ccc2[N+](=O)[O-])cc1	7%	0%	-90*	2%	5%[46.1 µM]
CCc1cccc(NC(=O)CN2C(=O)COc3ccc(S(=O)(=O)N4CCC(C)CC4)cc32)c1	·	·	·	2%	·
O=C(Nc1cccc(C(F)(F)F)c1)c1csc(-c2ccncc2)n1	-5%	-2%	-3	6%	-1%
CCCCNC(=O)C(CC)Sc1nnc(-c2ccc(OC)c(OC)c2)c(-c2ccc(OC)c(OC)c2)n1 (stereo unspecified)	·	·	·	-15%	·
Cn1nc(C(=O)OCC(=O)NCCc2ccccc2)c2ccccc2c1=O	-1%	1%	-32*	0%	11%
Cc1ccc(-c2csc(NC(=O)C3CCN(S(=O)(=O)c4cccs4)CC3)n2)cc1	-15%	-1%	-1	?	2%[46.1 µM]
CC(C)C(C)(C#N)NC(=O)CSc1nc(C2CCCCC2)n(-c2ccccc2)n1 (stereo unspecified)	0%	-2%	-33*	-4%	0%[46.1 µM]
CC(CNC(=O)CCC(=O)N1CCOc2ccc(Cl)cc21)c1ccccc1 (stereo unspecified)	5%	?	-66*	?	-4%
Cc1ccc(NC(=O)Nc2nnc(SCC(=O)N3CCC(C)CC3)s2)cc1	·	·	·	12%	·
CCN(CC)S(=O)(=O)c1ccc(C(=O)NC(=S)N2CCN(c3ccccc3O)CC2)cc1	·	·	-52*	·	·
